FXN GAA850 act – FXN promoter activators, primary screen, cell-based, luciferase luminescence, HEK293 lucGAA850 | HEK293 lucGAA850 FXN promoter luciferase reporter, 24 h; percent of 10 µM SAHA response | activation, % at 6 µM | 0.56% of 360,000 active | AID 540364, 2011;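 active = activation above the average of all compounds screened plus 3 SD, cutoff fixed separately per campaign, cut at about 7.5% in these data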;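 note: 0% = DMSO wells and 100% = 10 µM SAHA wells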
HSF1 inhib – HSF1 inhibitors in luciferase reporter cells, primary screen, cell-based, NIH3T3, luminescence. NIH3T3-HGL HSE-luciferase, MG132-induced, luminescence 8 h; stronger effect = lower value. activity change, negative = inhibition, % at 7.5 µM (by protocol). 0.77% of 300,000 active. AID 2098, 2009;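 active = more than half of replicate wells show activity change below -50%, luminescence cut by over half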;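 note: luciferase reports HSF-1 transcriptional activity via heat shock element; 0% = median of DMSO wells and -100% = zero luminescence signal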
PG9 Ab binder – binders of HIV-1 gp120 antibody PG9, primary screen, biochemical, TR-FRET; TR-FRET gp120-PG9 antibody binding; inhibition, % at 6.7 µM; 0.43% of 360,000 active; AID 624416, 2012; in the data active = inhibition above about 8.5%
HSP90 refold inh – HSP90 inhibitors, primary screen, cell lysate, luminescence; Rabbit reticulocyte lysate, luciferase refolding luminescence, 3 h; inhibition, % at 5.6 µM; 0.91% of 290,000 active; AID 1789, 2009;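 active = inhibition above the screen-wide mean plus 3 SD, computed separately per campaign, cut at about 16% in these data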;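 note: 0% = DMSO wells and 100% = 60 µM geldanamycin wells; inhibitors lower the luminescence because luciferase stays unfolded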
SMARCA2 activ – SMARCA2 (BRM) function activators, primary screen, cell-based, luminescence, high throughput; AID 652017, 2013; 1% of 370,000 active; MG213 cells, MMTV-luciferase reporter, dexamethasone, overnight; activation, % at 9.1 µM; in the data active = activation above about 7.8%;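 note: 0% = vehicle wells and 100% = reference activator wells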
AI-2 QS mod – Vibrio harveyi AI-2 quorum sensing modulators, primary screen, JMH597 strain, luminescence/OD600 ratio. Vibrio harveyi JMH597 AI-2 luminescence/OD600 ratio, 9 h; stronger effect = lower value; strain lacks LuxN and CqsS sensors; 0 = neutral-control median. 0.4% of 300,000 active. activity change, % at 7.5 µM; in the data active = activity change below about -75%, passing the limit was not always enough;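 note: luminescence divided by OD600 gain over 9 h not by final OD600 alone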
GAA30 counter – GAA30 FXN promoter activators, confirmation, counter-screen for GAA850 frataxin promoter activator project, cell-based, luminescence, HEK293, lucGAA30, triplicate | shares compounds with FXN GAA850 act | HEK293 lucGAA30 FXN promoter luciferase, 24 h; DMSO = 0%, 5 µM ipriflavone = 100% | activation, % at 6 µM | 66% of 1,900 active | AID 588350, 2011;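 active = mean activation above the mean of solvent-only control wells plus 3 SD, cut at about 22% in these data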;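 note: counterscreen of GAA850 promoter hits where activity marks nonselective or luminescence artifacts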
FXN GAA850 conf – FXN GAA850 promoter activators in reporter cells, confirmation, cell-based, luminescence, HEK293 lucGAA850, triplicate | shares compounds with FXN GAA850 act | HEK293 lucGAA850 FXN promoter luciferase reporter, 24 h; 100% = activation by SAHA | activation, % at 6 µM | AID 588351, 2011 | 86% of 1,900 active;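 active = mean activation above a set limit taken from the primary screen, cut at about 8% in these data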;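 note: 0% = DMSO wells and 100% = 10 µM SAHA wells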
The depositor's hits bear a star; x = no result shown; ! = not confirmed by another sample. A selection: hits, their analogues and other compounds. The true share with any hit is near 3.4%.

SMILES	FXN GAA850 act	HSF1 inhib	PG9 Ab binder	HSP90 refold inh	SMARCA2 activ	AI-2 QS mod	GAA30 counter	FXN GAA850 conf
CC1CC1C(=O)N1CCC(Oc2cccnc2)CC1 (stereo not drawn)	x	x	x	x	1	x	x	x
COc1ccc(C2C=C(C34CC5CC(CC(C5)C3)C4)NC(=S)N2)cc1OC (stereo not drawn)	7.7*	-5	2	3	1	27	10	11*
COc1cccc(C(=O)Nc2nnc(-c3ccccc3)s2)c1	8.0*	26	5	3	4	2	80*	35*
CN(C)CCCN1C(=O)c2cccc3c([N+](=O)[O-])ccc(c23)C1=O	7.7*	x	-1	0	4	x	-24	12*
Cc1cccc(C(=O)Nc2cccc(C(=O)N3CCOCC3)c2)c1	0	-36	1	3	0	0	x	x
COC(=O)[C@H]1C[C@@]2(n3ccc4ccccc43)c3ccccc3N(S(=O)(=O)c3ccccc3)[C@H]2N1	x	x	x	x	-4	x	x	x
CSc1nc(N)nc(SC2C=CCCC2)c1C#N (stereo not drawn)	13*	6	-2	1	6	6	41*	22*
CCn1c(C)c(C2=CCN(S(=O)(=O)c3ccc(C)cc3)CC2)c2ccccc21	1	13	3	-1	1	41	x	x
O=C(c1ccccc1OCc1ccccc1)N(Cc1ccccn1)CC1CCCO1 (stereo not drawn)	x	x	x	x	-4	x	x	x
COc1ccc2oc(C(=O)N3CCN(C(c4ccccc4)c4ccccc4)CC3)c(C)c2c1	-1	-6	1	x	-1	20	x	x
O=C(N[C@@H](Cc1cccnc1)C(=O)N1CCC[C@H]1C(=O)NCCc1ccccc1Cl)C1CC1	x	x	-2	x	-5	x	x	x
C=CCc1c(C)nc(-c2ccccc2)nc1Nc1ccccc1O	7.9*	x	-2	-6	-3	7	30*	21*
COc1ccc(-c2cc(NC(C)=O)c3ncc(-c4cccc(C(C)=O)c4)n3c2)cc1OC	2	x	-1	x	-2	x	x	x
COc1ccc(/C=C/C(=O)NC(=S)NNC(=O)c2cc(OC)c(OC)c(OC)c2)cc1OC	-2	7	1	3	-1	29	x	x
CCc1cc(=O)oc2c(C)c(OC(C)C(=O)NCCCN3CCOCC3)ccc12 (stereo not drawn)	0	-6	0	2	-3	3	x	x
COc1ccc(Nc2nc(N)nc(CSC(=S)N3CCOCC3)n2)cc1	7.6*	6	-1	-6	7	-17	83*	32*
Cc1cc2c(nc1C)CCCN2S(=O)(=O)c1ccc(C(F)(F)F)cc1	x	x	1	x	-3	x	x	x
CCOC(=O)N1CCN(C(=O)c2ccc(NS(C)(=O)=O)cc2)CC1	9.4*	-1	0	2	-2	-2	27*	17*
Cc1nn(-c2ccccc2)c(Cl)c1/C=N/NC(=O)c1ccnn1C	7.7*	10	-3	5	6	8	116*	42*
CC(C)CCNC(=O)C1CCCN(C(=O)c2ccc3c(c2)NC(=O)CS3)C1 (stereo not drawn)	x	x	x	x	2	x	x	x
c1ccc(CC(Nc2cccnc2)c2ccccc2)cc1 (stereo not drawn)	x	x	1	x	-7	x	x	x
CC(C)[C@H](NC(=O)c1ccccc1)C(=O)N1CCC[C@H]1C(=O)NCCc1ccccc1Cl	x	x	2	x	-1	x	x	x
COc1ccc([C@@H]2[C@@H]3C(=O)N(C(C)(C)C)C(=O)[C@@H]3[C@]3(C)C(=O)N(c4cccc(Br)c4)C(=O)N23)cc1	11*	0	x	-2	x	30	10	7
CC(C)NC(=O)C1CCN(c2cncnc2)CC1	x	x	x	x	-5	x	x	x
Cc1ccc2nc(-c3ccc(NS(=O)(=O)c4ccc(F)c(F)c4)cc3)sc2c1	10*	7	-1	-3	4	41	108*	35*
SMILES	FXN GAA850 act	HSF1 inhib	PG9 Ab binder	HSP90 refold inh	SMARCA2 activ	AI-2 QS mod	GAA30 counter	FXN GAA850 conf
COCCNC(=O)c1noc2c1CCc1cc(OC)ccc1-2	1	47	-2	3	2	-19	x	x
Cc1ccc(CCNC(=O)c2cccc(N3CCCC3=O)c2)cc1	2	8	x	-4	x	27	x	x
CN(C)c1ccc(-c2nnn(Cc3ccccc3Br)n2)cc1	12*	8	-2	-2	1	-4	70*	26*
Cc1ccc(Nc2nc(N)c([N+](=O)[O-])c(NCc3ccco3)n2)cc1C	7.8*	20	1	-5	2	34	92*	44*
CCOC(=O)NC(=O)CSc1cc(C)c2cc(C)cc(C)c2n1	2	-3	6	-1	-4	15	x	x
O=C(Nc1ncccc1O)c1ccc(S(=O)(=O)Nc2ccccc2)cc1	20*	-18	-1	x	-1	9	52*	47*
O=S(=O)(c1cccs1)n1cccn1	-2	1	2	1	-3	26	x	x
Cc1cccc(NC(=O)Nc2ccccc2[N+](=O)[O-])n1	9.3*	24	-2	-4	1	13	67*	25*
CCS(=O)(=O)N1Cc2ccccc2CC1C(=O)NC(C)C12CC3CC(CC(C3)C1)C2 (stereo not drawn)	12*	-1	-1	5	0	61	27*	14*
CC(C)(C)c1ccc(-c2cc(NC(=O)Cc3c[nH]c4ccccc34)ccc2Nc2cccnc2)cc1	x	x	1	x	-3	x	x	x
Cc1c(CN(C)C)c2c(n1C)C(=O)c1ccc(Br)cc1-2	11*	-8	-13	3	7	10	20	18*
Cc1ccc(NC(=O)c2c(Cl)nc3ccccn23)cc1	10*	23	-1	-4	1	15	116*	37*
Cc1ccc(NC(=O)C2CCCN(c3ncccn3)C2)cc1F (stereo not drawn)	7.6*	23	-2	-3	6	17	113*	32*
CN(Cc1ccccc1)C(=O)c1cccc(NC(=O)Cc2cccc(NC(=O)C3CCN(C(=O)CCc4ccccc4)CC3)c2)c1	x	x	-2	x	-3	x	x	x
